Compounds with a hit are over-represented: about 10% of the library has one in this group of screens.
HP1b binding inh: inhibitors of HP1-beta chromodomain binding to methylated histone tails; AlphaScreen HP1-beta / biotin-H3K9me3 peptide binding; Potency, µM (top dose mostly 114 µM), without a hit: at the highest dose activity change, negative = inhibition, most hits filed as inhibitors; 390,000 tested, 0.56% active; also: potency is read from the fitted curve at half-maximal effect; nearly all actives have a fitted effect of over 70% in size
Target sequence (P83916 whole entry, looked up): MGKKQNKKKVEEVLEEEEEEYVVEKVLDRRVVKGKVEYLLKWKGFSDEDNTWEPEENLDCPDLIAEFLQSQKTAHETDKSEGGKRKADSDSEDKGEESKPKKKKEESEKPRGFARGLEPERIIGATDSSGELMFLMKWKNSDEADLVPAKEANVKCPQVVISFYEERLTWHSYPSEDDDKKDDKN
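AlphaScreen: HP1-beta (50 nM) preformed 30 min with biotin-H3(1-18)K9me3 peptide (50 nM) in PBS pH 7.4, 0.01% Tween-20. Compound added for 30 min at RT, then streptavidin donor/nickel chelate acceptor beads (10 ug/mL) for 30 min.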
CtBP-E1A inh: inhibitors of CtBP/E1A interaction; AlphaScreen GST-E1A/His-CtBP binding, 1536-well; active compounds read low; activity change, % (no concentration beside the values); 340,000 tested, 0.49% active; AID 651724; in the data active = activity change below about -65%; inconclusive = mostly about -30% to -63%; also: % is scaled to controls: 0 for no effect and ±100 for the full control effect
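In 5 uL wells, 23 nL compound meets equimolar GST-E1A and His-CtBP (5X stock 125 nM each) for 2 h, 37 °C. Beads (5X, 50 ug/mL) then 1 h, 37 °C, dark.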
JMJD2A Tudor: blocks the human JMJD2A Tudor domain. Potency, µM (doses to about 114 µM), inactives show at the top dose activity change, negative = inhibition, usual class: inhibitors. AID 504339. O75164. 390,000 tested, 4.4% active. AlphaScreen JMJD2A-Tudor / H3K4me3 peptide binding; also: potency is read from the fitted curve at half-maximal effect; % is scaled to controls: 0 for no effect and ±100 for the full control effect; nearly all actives have a fitted effect of over 50% in size
G9a block: inhibitors of human histone lysine methyltransferase G9a. Q96KQ7. G9a H3K9 monomethylation, AlphaScreen, 2 h. Potency, µM (doses to about 102 µM), for inactives: top-dose activity, negative = inhibition, most hits filed as inhibitors. 350,000 tested, 8.8% active. AID 504332; also: potency is read from the fitted curve at half-maximal effect; % is scaled to controls: 0 for no effect and ±100 for the full control effect; nearly all actives have a fitted effect of over 75% in size
Target sequence (Q96KQ7 913-1193 limits assumed): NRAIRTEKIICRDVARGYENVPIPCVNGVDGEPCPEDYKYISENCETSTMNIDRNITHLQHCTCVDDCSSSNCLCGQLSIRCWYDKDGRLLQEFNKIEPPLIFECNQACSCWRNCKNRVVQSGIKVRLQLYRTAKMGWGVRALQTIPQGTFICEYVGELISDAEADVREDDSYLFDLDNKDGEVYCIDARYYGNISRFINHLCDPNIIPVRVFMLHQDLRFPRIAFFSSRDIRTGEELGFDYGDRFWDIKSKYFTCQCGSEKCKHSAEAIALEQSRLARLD
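Enzyme 20 nM + cpd, 15 min RT; add b-H3K9 pep 500 nM / SAM 20 uM; 2 h RT; anti-H3K9me1 Ab 0.5 ug/mL + SA donor / anti-rabbit acceptor beads 20 ug/mL each, 10 min; AlphaScreen read.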
Six1-Eya2 blk: inhibitors of human Six1/Eya2 interaction. AID 651725. Q15475+O00167. activity change, % (test concentration not listed). 360,000 tested, 0.56% active. AlphaScreen GST-Six1/His-Eya2 binding, biochemical; active compounds read low; in the data active = activity change below about -65%; inconclusive = mostly about -30% to -63%; also: % is scaled to controls: 0 for no effect and ±100 for the full control effect
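Compounds are tested against tagged Six1 and Eya2 proteins bridged by glutathione donor and nickel acceptor beads; after a one-hour incubation at 37 °C without light, AlphaScreen emission is recorded.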
BAZ2B block: blocks human BAZ2B; Q9UIF8; AlphaScreen BAZ2B-H3K14Ac peptide displacement; Potency, µM (series often up to 114 µM), for the others: top-dose activity change, negative = inhibition, actives largely listed as inhibitors; 360,000 tested, 4.4% active; AID 504333; also: potency is read from the fitted curve at half-maximal effect; % is scaled to controls: 0 for no effect and ±100 for the full control effect; nearly all actives have a fitted effect of over 60% in size
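AlphaScreen luminescence quantifies BAZ2B engagement of H3K14Ac peptide; the protein and biotinylated peptide are both at 50 nM final, buffer PBS pH 7.4 with 0.01% Tween-20, all steps at room temperature.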
* hit, by the source's call; ? = inconclusive; . = no result shown; [ ] = remark or other dose. Unless noted, calls follow the shape of the dose curve; as a rule, active = well fitted inhibition curve with a large enough effect; inconclusive = small, poorly fitted or top-dose-only effect; inactive = no such curve, though single readings can be large or run the other way.

SMILES | HP1b binding inh | CtBP-E1A inh | JMJD2A Tudor | G9a block | Six1-Eya2 blk | BAZ2B block
Nc1nnnn1/N=C/c1cccc(O)c1 | 32% | -17 | -12% | 10%[59 µM] | -9 | -3%
O=C(c1cc(-c2ccco2)on1)N1CCCc2ccccc21 | -8% | -2 | 56µM* | 13µM* | -3 | ?
CCOc1ccc(CCNC(=O)C2Cc3ccccc3N2C(=O)CC)cc1 (stereo not given) | 31% | . | -4% | -7%[12.7 µM] | . | -13%
CCSC1=N/C(=C\c2cccc(F)c2)C(=O)S1 | 19% | 5 | -24% | -15%[59 µM] | 6 | 8%
Cc1onc(-c2ccccc2)c1-c1nnc(CN2CCN(S(=O)(=O)c3ccccc3)CC2)o1 | 21% | -4 | -12% | 6%[12.7 µM] | 4 | 4%
CCN1CCN(c2ccc(S(=O)(=O)N3CCCCC3)cc2NC(=O)/C=C/c2ccc([N+](=O)[O-])cc2)CC1 | ? | ? | ? | 18µM* | -8 | ?
CCc1nn(CC(=O)NCc2ccco2)c(=O)c2cc3c(OC)cccc3n12 | 7% | . | -19% | -14%[59 µM] | . | -5%
O=C(CNC(=O)c1ccco1)Nc1ccc(N2CCCCCC2)cc1 | -32% | -21 | ? | ? | -18 | ?
CCCCCCn1c(-c2cccs2)n[nH]c1=S | -15% | 0 | 28µM* | 5.6µM* | 2 | -23%
O=C(c1cnccn1)N1CCC2(CC1)CN(c1ccncc1)C2 | . | . | . | 28%[12.7 µM] | . | .
CCc1ccc(NC(=O)Nc2cccs2)cc1 | 9% | -1 | -19% | 10µM* | -14 | ?
CCN(CC)c1ccc(C2C3CCCCC3(O)CCN2C(=O)c2cccs2)cc1 (stereo not given) | -29% | -23 | ? | 50µM* | -10 | ?
CCOC(=O)c1c(C)[nH]c(CCC(=O)NCc2ccc(OC)c(OC)c2)c1C | 28%[57 µM] | . | -8% | -4%[59 µM] | . | -2%
C/C(=N\NC(=O)Cc1cccn1C)c1ccc2ccccc2c1 | -2% | -10 | ? | 71µM* | -17 | ?
Cc1cccc(OCC(=O)Nc2cccc(C(=O)OCc3cc(=O)n4c(C)csc4n3)c2)c1 | 10% | . | -5% | 7%[59 µM] | . | -1%
CS(=O)(=O)Nc1ccccc1C(=O)Nc1cc2c(cc1C(=O)O)OCCCO2 | 14% | 0 | 1% | 8.9µM* | -16 | 4%
O=C(NC(c1ccc(-c2ccccc2)cc1)c1cnccn1)C1CCN(CCOc2ccc(F)cc2)CC1 (stereo not given) | . | 9 | . | . | 0 | .
CSC1=N/C(=C\c2ccc(C)o2)C(=O)S1 | -66% | -3 | ? | 13µM* | -2 | 45µM*
Oc1ccccc1C(=S)N1CCN(c2cccc(Cl)c2)CC1 | ? | -10 | ? | -9%[0.501 µM] | -12 | 45µM*
S=c1[nH]nc(Nc2cccc(Cl)c2)s1 | 28% | . | -15% | 1.4µM* | -3 | -31%
CCN(CCn1cccn1)C(=O)C1CCC(=O)N(CCN2CCOCC2)C1 (stereo not given) | 10% | -6 | -7% | . | 22 | -3%
Cc1ccc(OC(=O)COc2ccccc2)c(-n2nc3ccccc3n2)c1 | 114% | 11 | 55% | 74% | 22 | 56µM*
COc1cc(CCC(=O)Oc2ccc(C(C)=O)cc2)cc(OC)c1OC | 33% | 0 | -5% | 71µM* | 19 | -4%
O=C(NC1CCCCC1)C1c2ccccc2OCC(=O)N1CC(F)(F)F (stereo not given) | . | 4 | . | . | 3 | .
CN(C)C(=S)Nc1nc2ccccc2s1 | ? | . | 3.5µM* | -10%[0.501 µM] | -6 | -37%
SMILES | HP1b binding inh | CtBP-E1A inh | JMJD2A Tudor | G9a block | Six1-Eya2 blk | BAZ2B block
Cc1nc(Nc2cnc(/C=C/c3cc(C(=O)Nc4cccc(C(F)(F)F)c4)ccc3C)cn2)cc(N2CCNCC2)n1 | ? | 14 | ? | 32µM* | 31 | -38%
CC(C)c1ccc(NC(=O)c2cn(C3CCCC3)c(=O)c3c2c2ccccc2n3C)cc1 | 18% | . | -18% | -29%[59 µM] | . | -9%
CC(C)OC(=O)c1c(NC(=O)C2CC=CCC2C(=O)O)sc2c1CCCCC2 (stereo not given) | -28% | 6 | -28% | 45µM* | -13 | ?
CC(C)(C)OC(=O)CC(=O)NNC(=O)c1cc2ccccc2[nH]1 | . | . | -8% | . | . | .
CCOC(=O)[C@@H]1[C@H]2COc3ccc(Br)cc3[C@@H]2N2C(=O)N(c3ccc(C(F)(F)F)cc3)C(=O)[C@]12C | 34% | -5 | -9% | 6% | -6 | -2%
Cc1ccccc1-n1c(-c2ccc(Cl)cc2)cnc1SCC(=O)NC1CCS(=O)(=O)C1 (stereo not given) | -29% | -24 | ? | 8.9µM* | -15 | 50µM*
CC(N)(C(=O)O)c1ccc(P(=O)(O)O)cc1 (stereo not given) | . | . | . | 34%[59 µM] | . | .
COc1nccnc1NS(=O)(=O)c1ccc(N/C=C2\CCCCC2=O)cc1 | 10% | -12 | -23% | 50µM* | -5 | ?
O=C(Cc1ccccc1)NCc1ccccn1 | 34% | -16 | 8% | 0%[0.501 µM] | 11 | 7%
O=C(NCC(c1ccc(Cl)cc1)N1CCCCC1)c1ccccc1 (stereo not given) | 34% | . | -11% | 3%[59 µM] | . | -9%
CN1CCN(C(=S)c2ccc(-c3cc(Cl)ccc3Cl)o2)CC1 | ? | . | 35µM* | 32µM* | -11 | 28µM*
COc1ccc(OC)c(CNc2ccc3c(c2)CCC3)c1 | ? | -3 | ? | 32µM* | -8 | ?
COc1cc(C2NC(C(=O)O)Cc3c2[nH]c2ccccc32)cc(OC)c1OC (stereo not given) | -2% | 5 | 56µM* | ? | -1 | 79µM*
CCOC(=O)C1CCN(Cc2cccc(OCc3ccccc3)c2)CC1 | ? | . | 8.9µM* | ? | 1 | -12%
COC1=CC(=O)OC(c2cccc(Cl)c2)C1 (stereo not given) | . | -13 | . | . | 6 | .
CCOC(=O)NNc1ccc2nonc2c1[N+](=O)[O-] | ? | ? | 56µM* | . | ? | 40µM*
CC(=O)c1ccc(NC(=S)N2CCN(c3cccc(Cl)c3)CC2)cc1 | 18% | 1 | -7% | 10% | -1 | -12%
Cc1n[nH]c(=O)n(N=Cc2cccs2)c1=O | . | 4 | . | . | 6 | .
O=S(=O)(c1ccc(Cl)cc1)N1CCN(c2ncnc3sccc23)CC1 | 39% | -2 | -10% | . | -2 | .
CCc1ccc(NC(=O)C(=O)NCC(c2cccnc2)N2CCN(C)CC2)cc1 (stereo not given) | 17% | . | 56µM* | 16µM* | . | 45µM*
O=C(Nc1cc(S(=O)(=O)N2CCCCC2)ccc1N1CCOCC1)c1ccc(C(F)(F)F)cc1 | 10% | 2 | -22% | ? | 4 | 5%

Source: PubChem
